# Measured values taken from the supplement of paper PMC11577813, “Eurasian spruce bark beetle detects lanierone using a highly expressed specialist odorant receptor, present in several functional sensillum types” (BMC Biology, 2024).
# ± gives the standard deviation of the averaged measurements.
# Columns and labels:
# [1] = system: (+)-isopinocamphone A-neuron OSN class; assay: net action potential response of A-neuron (blank-subtracted) (spikes/s (Hz)); higher = stronger excitation; settings: 10 µg on filter paper; neuron: A neuron (large spike amplitude)
# Outline: (§1)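 Single sensillum recordings with tungsten electrodes were taken from one fixed antenna of live lab-reared adult Ips typographus, with each compound (10 μg in paraffin oil on filter paper in a pipette) given as a 0.5 s pulse at 0.3 L/min into a humidified, charcoal-filtered 1.8 L/min airstream. AutoSpike counts of A-neuron or B-neuron spikes in 0.5 s windows had the pre-stimulus count subtracted. Responses were then converted to spikes/s, blank-subtracted and averaged over 1–4 sensilla.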
# [2] = system: (+)-trans-4-thujanol A-neuron OSN class; assay: as above; settings: 10 µg on filter paper; neuron: A neuron (large spike amplitude)
# Outline: as §1
# [3] = system: (5S,7S)-trans-conophthorin A-neuron OSN class; assay: as above; settings: 10 µg on filter paper; neuron: A neuron (large spike amplitude)
# Outline: as §1
# [4] = system: ipsdienol A-neuron OSN class; assay: as above; settings: 10 µg on filter paper; neuron: A neuron (large spike amplitude)
# Outline: as §1
# [5] = system: myrcene A-neuron OSN class; assay: as above; settings: 10 µg on filter paper; neuron: A neuron (large spike amplitude)
# Outline: as §1
# [6] = system: p-cymene A-neuron OSN class; assay: as above; settings: 10 µg on filter paper; neuron: A neuron (large spike amplitude)
# Outline: as §1
# [7] = system: lanierone-responsive B-neuron OSN class (ItypOR36); assay: net action potential response of lanierone B-neuron (blank-subtracted) (spikes/s (Hz)); higher = stronger excitation; settings: 10 µg on filter paper, neuron: B neuron (small spike amplitude)
# Outline: as §1
# [8] = co-localized A-neuron class: (4S)-cis-verbenol
# [9] = co-localized A-neuron class: (5S,7S)-trans-conophthorin
# [10] = co-localized A-neuron class: (+)-isopinocamphone
# [11] = co-localized A-neuron class: (+)-trans-4-thujanol
# [12] = co-localized A-neuron class: ipsdienol
# [13] = co-localized A-neuron class: myrcene
# [14] = co-localized A-neuron class: p-cymene
Compound,net action potential response [1],net action potential response [2],net action potential response [3],net action potential response [4],net action potential response [5],net action potential response [6],"net action potential response [7, 8]","net action potential response [7, 9]","net action potential response [7, 10]","net action potential response [7, 11]","net action potential response [7, 12]","net action potential response [7, 13]","net action potential response [7, 14]"
CCCCCCO [1-Hexanol],18.7 ± 22,7 ± 5,6 ± 18,-5.33 ± 5.8,4,5.33 ± 1.1,-0.667 ± 3.1,0.5 ± 3.4,-1.33 ± 1.1,0 ± 1.6,2 ± 2,-6,-2.67 ± 6.1
CC1=CCC(=C(C)C)CC1 [Terpinolene],3.33 ± 5.8,0.5 ± 5.5,4 ± 6.9,–,2,20 ± 16,4.67 ± 6.4,2 ± 2,-4 ± 2,-3 ± 3.8,2 ± 5.3,-8,0.667 ± 2.3
C=C(C)[C@@H]1CC=C(C)CC1 [(-)-Limonene],-0.667 ± 4.2,2 ± 1.6,0 ± 2,5.33 ± 1.1,6,26.7 ± 13,-1.33 ± 5.8,-2.67 ± 3.1,-0.667 ± 2.3,2.5 ± 5.3,1.33 ± 4.6,-8,-1.33 ± 4.2
C=C1[C@@H]2CC[C@@H](C2)C1(C)C (racemic) [(±)-Camphene],-2 ± 2,1.5 ± 1,-2.67 ± 3.1,–,0,-3 ± 1.4,-3.33 ± 8.3,0 ± 2,-3.33 ± 1.1,0 ± 3.6,3.33 ± 2.3,-4,0
CCC/C=C/CO,-1.33 ± 4.2,0 ± 1.6,-0.667 ± 6.4,–,-2,1.33 ± 1.1,0.667 ± 6.4,4.67 ± 3.1,-0.667 ± 6.1,4 ± 2.8,2 ± 5.3,2,2 ± 2.8
CCC1CCC2(CCCO2)O1 (racemic) [(±)-Chalcogran],-3.33 ± 1.1,9 ± 10,175 ± 15,1.33 ± 2.3,2,0.667 ± 3.1,-1.33 ± 5.8,-4 ± 5.3,-1.33 ± 2.3,-1.5 ± 3.4,-0.667 ± 1.1,-8,-2.67 ± 2.3
CC(=O)OCc1ccccc1 [Benzyl acetate],4 ± 3.5,0 ± 2.8,1.33 ± 4.2,–,-4,0 ± 4,2.67 ± 6.4,2 ± 5.3,3.33 ± 6.1,-0.5 ± 1.9,-6.67 ± 3.1,0,0.667 ± 4.2
CC1=CC(C)(C)C=C(O)C1=O [Lanierone],46.7 ± 9.2,-1.5 ± 1.9,-1.5 ± 7,–,0,1.33 ± 1.1,135 ± 24,141 ± 31,160 ± 24,155 ± 24,121 ± 13,144,151 ± 12
CC(=O)OCCC(C)C [3-Methylbutyl acetate],4.67 ± 4.2,3.33 ± 3.1,-2.67 ± 4.6,0 ± 6.9,10,6.67 ± 5,-8 ± 5.3,1.33 ± 2.3,3.33 ± 3.1,0 ± 5.3,2,-6,-2 ± 3.5
"CC12CCC(CC1)C(C)(C)O2 [1,8-Cineole]",-2.67 ± 2.3,1 ± 3.8,2.67 ± 10,0 ± 5.3,8,13.3 ± 11,4 ± 9.2,-6.67 ± 6.1,0.667 ± 4.2,-1 ± 2.6,0 ± 10,-4,0 ± 5.3
C=C1CCC2CC1C2(C)C (stereo not drawn) [(-)-β-Pinene],8 ± 7.2,1 ± 1.1,2 ± 6,2.67 ± 1.1,18,0.667 ± 4.6,-0.667 ± 7.6,3.33 ± 3.1,-3.33 ± 4.6,-3 ± 4.2,0 ± 6,-8,0 ± 7.2
